Results from the supplement of paper PMC10127200.
Structures can show the parent of a compound that is named as a salt.

Tests used:
Experiment in all cases: Euclidean distance of Cell Painting phenotypic profile (signed KS, 77 features) to DMSO centroid (dimensionless distance); 5 or 10 uM (library dependent); higher = stronger phenotypic change vs DMSO (phenoactivity)
Details in all cases: 48 h
786-O = system: 786-O
Summary of the method: (§1)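 At 10 or 5 uM, as set by the library, and 0.1% DMSO final, compounds were applied for 48 h to five cancer lines and one healthy fibroblast line. Stained cells were imaged confocally at 20X in 9 fields per well, and Harmony extracted 77 features scored as signed Kolmogorov-Smirnov statistics against vehicle wells on the same plate. Profiles underwent plate-position correction, correlation weighting and replicate averaging at the top dose. Phenoactivity is the Euclidean distance from each such profile to the median vehicle profile.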

A549 = system: A549
Summary of the method: as §1

DU145 = system: DU145
Summary of the method: as §1

FB = system: FB
Summary of the method: as §1

HEPG2 = system: HEPG2
Summary of the method: as §1

OVCAR4 = system: OVCAR4
Summary of the method: as §1

SMILES	Euclidean distance (786-O)	Euclidean distance (A549)	Euclidean distance (DU145)	Euclidean distance (FB)	Euclidean distance (HEPG2)	Euclidean distance (OVCAR4)
CO[C@@H](C)Cn1c(=O)n(C)c2cnc3ccc(-c4cncc(C(C)(C)O)c4)cc3c21	3.52	4.06	2.18	4.79	2.61	3.29
CC(C)=CCC/C(C)=C/CC/C(C)=C/CC/C(C)=C/CC/C(C)=C/CC/C(C)=C/CC1=C(C)C(=O)c2ccccc2C1=O [Vitamin K2]	1.17	1.16	1.1	0.823	0.747	1.54
O=C(Nc1ccccc1)OCC(CN1CCCCC1)OC(=O)Nc1ccccc1 (stereo not given) [Diperodon HCl]	1.03	1.43	1.31	1.59	0.984	1.64
CC[C@@H]1/C=C(\C)C[C@H](C)C[C@H](OC)[C@H]2O[C@@](O)(C(=O)C(=O)N3CCCC[C@H]3C(=O)O[C@H](/C(C)=C/[C@@H]3CC[C@H](Cl)[C@H](OC)C3)[C@H](C)[C@@H](O)CC1=O)[C@H](C)C[C@@H]2OC [Pimecrolimus]	1.47	1.85	2.17	2.13	0.886	1.29
CCC(C)(C)c1ccc(CC(C)CN2C[C@@H](C)O[C@@H](C)C2)cc1 (stereo not given in full) [Amorolfine HCl]	0.719	0.701	0.552	1.61	0.635	0.693
CCC[C@H](N[C@H]1CCc2cc(F)cc(F)c2C1)C(=O)Nc1cn(C(C)(C)CNCC(C)(C)C)cn1	1.07	1.25	0.825	0.705	1.07	2.26
COc1cc(N2CCN(C)CC2)ccc1Nc1nccc(-c2cn(C)c3cnccc23)n1	2.55	1.56	1.34	2.68	1.53	2.69
CCCOc1ccc2[nH]c(NC(=O)OC)nc2c1 [Oxibendazole]	2.66	2.7	3.08	2.55	1.73	2.58
N[C@@]1(C(=O)O)CS(=O)(=O)[C@H]2[C@H](C(=O)O)[C@H]21	0.494	1.32	0.671	0.749	0.743	0.75
COc1cc2ncnc(Nc3ccc(F)c(Cl)c3)c2cc1NC(=O)/C=C/CN1CCCCC1	3.46	4.69	2.82	2.17	1.47	2.05
C[C@@H](Oc1cc(-c2cnn(C3CCNCC3)c2)cnc1N)c1c(Cl)ccc(F)c1Cl	3.69	4.3	3.56	5.27	4.27	4.15
O=C(NS(=O)(=O)c1ccc(Br)s1)c1ccc(Cl)cc1Cl [Tasisulam]	1.38	0.993	1.21	0.939	1.22	1.66
Cc1nc(Nc2ncc(C(=O)Nc3c(C)cccc3Cl)s2)cc(N2CCN(CCO)CC2)n1 [Dasatinib Monohydrate]	3.41	3.76	6.08	3.53	2.09	4.26
C[C@H](CS)C(=O)N1CCC[C@H]1C(=O)O [Captopril]	1.01	1.13	0.669	0.971	2.08	0.714
c1ccc(-c2[nH]ncc2-c2ccnc3ccccc23)nc1	0.643	0.916	0.92	1.27	1.24	0.931
Cc1nc(Nc2ncc(C(=O)Nc3c(C)cccc3Cl)s2)cc(N2CCN(CCO)CC2)n1 [Dasatinib hydrochloride]	3.83	4.46	4.71	3.53	2.21	4.45
CN(C)c1ccc(C(=C2C=CC(=[N+](C)C)C=C2)c2ccc(N(C)C)cc2)cc1 [Crystal Violet]	3.55	2.83	3	2.46	3.45	2.56
CCC[C@H](NC(=O)[C@@H]1[C@H]2CCC[C@H]2CN1C(=O)[C@@H](NC(=O)[C@@H](NC(=O)c1cnccn1)C1CCCCC1)C(C)(C)C)C(=O)C(=O)NC1CC1 [Telaprevir (VX-950)]	1.35	1.63	1.2	0.968	0.621	1.3
C[C@H]1CN(C[C@H](Cc2ccccc2)C(=O)NCC(=O)O)CC[C@@]1(C)c1cccc(O)c1 [Alvimopan dihydrate]	0.875	0.429	1.89	0.594	0.342	0.96
O=C1c2c(O)cccc2C([C@@H]2O[C@H](CO)[C@@H](O)[C@H](O)[C@H]2O)c2cc(CO)cc(O)c21 (stereo not given in full) [Aloin]	1.2	0.555	0.756	0.842	0.479	0.881
CCC(Cc1c(I)cc(I)c(N)c1I)C(=O)O (stereo not given) [Iopanoic acid]	0.512	0.937	0.812	1.22	0.765	0.713
Nc1c(CC(=O)O)cccc1C(=O)c1ccc(Br)cc1 [Bromfenac Sodium]	1.21	1.01	0.957	1.42	0.3	1.75
CCCCCCCN(CC)CCCC(O)c1ccc(NS(C)(=O)=O)cc1 (stereo not given) [Ibutilide Fumarate]	1.19	0.555	1.13	1.27	1.2	1.47
COCCCN1CCC(NC(=O)c2cc(Cl)c(N)c3c2OCC3)CC1 [Prucalopride Succinat]	0.911	0.777	0.699	0.581	0.684	0.827
COc1c(O[C@@H]2O[C@H](CO)[C@@H](O)[C@H](O)[C@H]2O)cc2c(c1OC)-c1ccc(SC)c(=O)cc1[C@@H](NC(C)=O)CC2 [Thiocolchicoside]	0.819	0.537	0.944	1.41	0.502	1.21
